{
  "source": "PubChem BioAssay (NCI)",
  "note": "Compounds without any hit were thinned out: in the full panel of roughly 83,000, 20% have a hit.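 Single-concentration screen, 48 h exposure, 96-well plates. Endpoint: percent growth. Below 10 = active.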 Unmarked numbers belong to inactive results. Active and inactive are the calls of the source.",
  "data": [
    {"system": "HL-60(TB) leukemia", "test": "NCI-60 one-dose screen, 48 h (100 = growth as untreated, 0 = no growth, -100 = all killed)", "settings": "10 µM unless noted", "values": [
      {"compound": "Cn1cc(-c2[nH]c3cc(NC(=O)[C@H](N)C4CCCCC4)cc4c3c2C=NNC4=O)cn1", "growth": "-55.8% (active)"},
      {"compound": "NNCCc1ccc(NC(=O)CCCc2ccc(/C=C/C(=O)NO)cc2)cc1", "growth": "18.3%"},
      {"compound": "CN(C)c1ccc(C2C(C#N)=C(/N=C/c3ccccc3)Oc3c2ccc2ccccc32)cc1", "note": "(stereo not given)", "growth": "29.5%"},
      {"compound": "CCOC(=O)N1CCN(S(=O)(=O)c2oc(-c3ccc(Cl)cc3)nc2C#N)CC1", "growth": "56.4%"},
      {"compound": "c1ccc(-c2cn(-c3ccccc3)c(-c3ccccc3)n2)cc1", "growth": "40.3%"},
      {"compound": "CN(C)c1ccc(/C=N/N=C(\\C#N)[S][Sn]([Cl])([c]2ccccc2)[c]2ccccc2)cc1", "growth": "0.861% (active)"},
      {"compound": "O=C1/C(=C/c2ccc([N+](=O)[O-])s2)Oc2ccc(Br)cc21", "growth": "-22.3% (active)"},
      {"compound": "CC(=O)OCCc1ccccc1", "growth": "92%"},
      {"compound": "COc1ccc(O)c(-c2cc(-c3ccc(Cl)cc3)c(C#N)c(=O)[nH]2)c1", "growth": "65.2%"},
      {"compound": "N#Cc1nc(C#N)c(Sc2ccccc2)c(Sc2ccccc2)c1Sc1ccccc1", "growth": "-37.2% (active)"},
      {"compound": "CCOC(=O)C1=C(C)NC(SCc2nnc(-c3ccc(Cl)cc3)o2)=NC1c1ccc(Cl)cc1", "note": "(stereo not given)", "growth": "21.4%"},
      {"compound": "O=C1C(=O)c2ccccc2C(O)=C1CCCc1ccc(Oc2ccccc2)cc1", "growth": "44.3%"},
      {"compound": "COc1ccc2nc3cc(Cl)ccc3c(NCCCCCN3CCCCC3)c2c1", "growth": "-42.2% (active)"},
      {"compound": "CN1CCc2c(c3ccccc3c3ccccc23)C1", "growth": "35.1%"},
      {"compound": "C=C(C)[C@@H]1CC[C@]2(C(N)=O)CC[C@]3(C)[C@H](CC[C@@H]4[C@@]5(C)CC[C@H](O)C(C)(C)[C@@H]5CC[C@]43C)[C@@H]12", "growth": "1.17% [100 µM] (active)"}
    ]}
  ]
}
